Screens deposited in PubChem by several laboratories.
ANO1 activ = activates or potentiates the mouse TMEM16A chloride channel | HEK293 TMEM16A/YFP-H148Q/I152L, iodide quench fluorescence; stronger effect = lower value | B-score at 10 µM | hit rate 0.3% among 340,000 | AID 623877;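 active = fluorescence-ratio B-score plate-corrected deviation score at least 3 library SD below zero, with starting fluorescence score within 5 deviations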;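 note: channel opened by trigger with iodide after compound preincubation; score built on the fluorescence ratio of max minus min over baseline; more negative score means more quench and so TMEM16A activation or potentiation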
TMEM16A inh = blocks the mouse calcium-activated chloride channel TMEM16A; HEK293 TMEM16A/YFP iodide influx fluorescence, ionomycin; AID 588511; Q8BHY3; hit rate 1.2% among 310,000; normalized B-score (activity score, 25-100; higher = stronger inhibition) at 10 µM;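 active = ratio plate-corrected score three or more library SD toward inhibition, starting fluorescence score within five deviations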;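 note: score derived from kinetic fluorescence span divided by baseline fluorescence per well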
MEKK3 PB1 HTS = modulators (inhibitors or enhancers) of MEK5 binding to human MEKK3 PB1 domain; AID 1529; hit rate 1.4% among 290,000; Q99759; binding response (% of control), % at 10 µM; bead-based flow cytometry, Alexa488-MEK5 binding to MEKK3; actives lie on both sides; 0 = blocked by unlabeled MEK5, 100 = vehicle;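 active = binding response more than 3 SD above or below the average of its plate-row segment, actives on both sides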;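 note: Alexa488 bead fluorescence after subtracting the streptavidin-only scavenger bead signal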
Target sequence (Q99759 whole entry, looked up, the tested form may be a part): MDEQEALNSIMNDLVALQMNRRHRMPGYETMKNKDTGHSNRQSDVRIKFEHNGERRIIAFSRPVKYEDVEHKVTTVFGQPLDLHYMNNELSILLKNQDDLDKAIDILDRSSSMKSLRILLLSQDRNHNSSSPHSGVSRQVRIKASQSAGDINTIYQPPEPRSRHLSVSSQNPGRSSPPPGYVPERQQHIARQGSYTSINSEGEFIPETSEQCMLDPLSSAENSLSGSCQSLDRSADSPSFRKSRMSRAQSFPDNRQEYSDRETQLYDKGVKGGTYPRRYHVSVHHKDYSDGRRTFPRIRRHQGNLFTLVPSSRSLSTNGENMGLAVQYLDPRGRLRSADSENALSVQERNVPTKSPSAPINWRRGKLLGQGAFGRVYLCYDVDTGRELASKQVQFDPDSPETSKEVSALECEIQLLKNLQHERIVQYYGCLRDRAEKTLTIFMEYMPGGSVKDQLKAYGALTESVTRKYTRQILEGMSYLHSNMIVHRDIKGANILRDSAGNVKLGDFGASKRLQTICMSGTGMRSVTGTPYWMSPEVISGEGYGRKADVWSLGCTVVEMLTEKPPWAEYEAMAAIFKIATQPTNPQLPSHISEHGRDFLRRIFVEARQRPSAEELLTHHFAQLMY
MEKK2 WT-MEK5 = raises or lowers MEK5 binding to wildtype human MEKK2 PB1 domain. binding response (% of control), % at 10 µM. bead flow cytometry, Alexa488-MEK5 binding to MEKK2 WT; actives lie on both sides. hit rate 1.1% among 290,000. AID 1531; in the data active = binding response below about 67% or above about 130%
NTR1 agonist = NTR1 (human) agonism; P30989; NTR1-U2OS beta-arrestin-GFP spot imaging, agonist mode; activation, % at 20 µM; hit rate 0.17% among 330,000; AID 493036;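 active = activation at or above 40% of the spot to cytoplasm intensity ratio, with at least 20 cells analyzed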
MEKK2mut PB1 HTS = signal of MEK5 binding to mutant human MEKK2 PB1 domain; percent response, % at 10 µM; hit rate 0.35% among 290,000; bead flow cytometry, Alexa488-MEK5 binding to MEKK2 mutant; in the data active = percent response above about 24%, passing the limit was not always enough
MEKK2wt confirm = raises or lowers MEK5 binding to wildtype human MEKK2, retest | shares compounds with MEKK3 PB1 HTS | bead flow cytometry, Alexa488-MEK5 binding to MEKK2 WT; actives lie on both sides | binding response (% of control), % at 10 µM | hit rate 2.4% among 5,900 | AID 1892; in the data active = binding response below about 16% or above about 210%; inactive = in between
MEKK2mut confirm = signal of MEK5 binding to mutant human MEKK2, retest; shares compounds with MEKK3 PB1 HTS; hit rate 2% among 5,900; AID 1893; bead flow cytometry, Alexa488-MEK5 binding to MEKK2 mutant; percent response, % at 10 µM; in the data active = percent response mostly above about 71%, no sharp cut-off; inactive = mostly below about 38%;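 note: higher means compound restores mutant binding toward wildtype level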
MEKK3-MEK5 inh = MEKK3-MEK5 PB1 inhibition, single concentration confirmation | shares compounds with MEKK3 PB1 HTS | binding response (% of control), % at 10 µM | bead flow cytometry, Alexa488-MEK5 binding to MEKK3; stronger effect = lower value | hit rate 1.8% among 5,900;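 active = binding response below 72% of control, or above a set upper limit, though filed actives all read lower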
Numbers stand for hits; . = inactive; / = not tested or not shown; [ ] = dose if it differs, or a comment. In the library only some 3.4% were active in any assay of this set; here they are far more common.

SMILES	ANO1 activ	TMEM16A inh	MEKK3 PB1 HTS	MEKK2 WT-MEK5	NTR1 agonist	MEKK2mut PB1 HTS	MEKK2wt confirm	MEKK2mut confirm	MEKK3-MEK5 inh
CCc1cccc2c(C=C(C#N)C#N)cn(CC(=O)N3CCCCCC3)c12	.	.	.	.	.	.	/	/	/
O=C(Cc1cccs1)NCCSc1c(-c2ccc(Cl)cc2)[nH]c2ccccc12	.	.	1.0[inhibitor]	2.0[inhibitor]	.	.	.	.	.
Cc1no[n+]([O-])c1COc1ccc(/C=C(\C#N)C(N)=O)cc1	.	.	134.0	.	.	.	.	.	.
CS(=O)(=O)c1ccc(NCCc2ccc(S(N)(=O)=O)cc2)c([N+](=O)[O-])c1	.	.	.	.	.	.	/	/	/
Cc1ccnc(NC(=O)c2cc(S(=O)(=O)N3CCCCC3)ccc2Cl)c1	.	.	134	.	.	.	.	.	.
CC(C)CCNC(=O)C(=O)NCc1ccccc1	.	.	49[inhibitor]	.	.	.	.	.	.
COc1cc(/C=N/NC(=O)c2ccc(Cl)cc2)ccc1OCC(=O)N1CC(C)OC(C)C1 (centres undefined)	.	.	52[inhibitor]	.	.	.	.	.	.
Cc1ccc(C(=O)NCCc2c[nH]c3ccccc23)c(C)c1	.	.	.	.	.	.	/	/	/
COc1ccc(CCN2CC(C(=O)N(C)CC(=O)Nc3ccc(F)c(F)c3F)CC2=O)cc1OC (centres undefined)	.	/	/	/	/	/	/	/	/
O=C(CCN1C(=O)c2ccccc2S1(=O)=O)NCc1ccccc1Cl	.	/	/	/	.	/	/	/	/
Cc1ccc2nc(N(CCCN(C)C)C(=O)c3ccc4c(c3)CCCC4)sc2c1	.	.	.	191	.	.	.	.	.
CCOCC(=O)Nc1ccc(C)c(Cl)c1	.	.	77[inhibitor]	.	.	.	.	.	.
O=C(Nc1cccc(-c2cccc(Cl)c2)c1)C1CCN(Cc2ccc(CO)o2)CC1	.	.	.	153	.	.	.	.	.
CCc1ccc(S(=O)(=O)NCc2csc(-c3ccccc3)n2)s1	.	.	.	.	.	.	/	/	/
O=c1oc(-c2ccc(Br)cc2)nc2ccccc12	.	.	.	.	.	.	/	/	/
CN(Cc1nc2ccccc2c(=O)[nH]1)C(=O)c1cccc(S(=O)(=O)N2CCc3ccccc32)c1	.	/	/	/	.	/	/	/	/
O=C(CSc1nnc(-c2cccnc2)s1)Nc1cccc(C(=O)O)c1	.	.	158	.	.	.	.	.	.
O=C(NNc1ccc(Cl)cc1)c1sccc1Cl	.	.	.	.	.	.	/	/	/
O=C(c1cc(Cl)ccc1O)N1CCN(S(=O)(=O)c2cccs2)CC1	.	.	/	/	.	/	/	/	/
Cc1ccc(S(=O)(=O)N2CCC(=O)CC2)cc1	.	.	.	.	.	.	/	/	/
Cc1ccc(Cn2cccc2C2=NC(C)CO2)cc1 (centres undefined)	.	.	125	.	.	.	.	.	.
O=C(Nc1ccccc1)c1ccc(NC(=O)C2CC2)cc1	.	.	.	.	.	.	/	/	/
CCCN(CC(=O)Nc1ccccc1C)C(=O)C1CC(=O)N(c2cccc(C)c2C)C1 (centres undefined)	.	.	/	/	.	/	/	/	/
COc1ccc(-c2cc(C(F)(F)F)c3c(N)c(C(=O)NCCSC)sc3n2)cc1	.	.	.	.	.	.	/	/	/
COc1ccc(CCC(C)NCCc2ccc(Cl)cc2Cl)cc1 (centres undefined)	.	.	.	152	.	.	.	.	.
SMILES	ANO1 activ	TMEM16A inh	MEKK3 PB1 HTS	MEKK2 WT-MEK5	NTR1 agonist	MEKK2mut PB1 HTS	MEKK2wt confirm	MEKK2mut confirm	MEKK3-MEK5 inh
Cc1nc(N)sc1-c1csc(NCc2ccccc2)n1	.	.	.	.	.	.	/	/	/
Cc1oc(-c2cccc(Cl)c2)nc1CN1CCC(C(=O)NC2CC2)CC1	.	.	.	.	.	.	/	/	/
CCN(CC)C(=O)CC(c1cc(OC)c(OC)c(OC)c1)c1c(OC)cc(OC)c2ccc(=O)oc12 (centres undefined)	.	.	.	151	.	.	.	.	.
COc1ccc(Nc2ccc(C(=O)O)cc2[N+](=O)[O-])cc1	.	.	.	.	.	.	/	/	/
c1ccc(-c2nc(-c3ccccn3)no2)cc1	.	.	.	.	.	.	/	/	/
NC(=O)c1ccc(-n2nnnc2Oc2ccccc2)cc1	.	.	81[inhibitor]	.	.	.	.	.	.
OCC[C@H]1C[C@H](O)[C@@H](O)[C@]2(Cc3ccccc3CCO2)O1	.	.	/	/	.	/	/	/	/
Cc1ccc(S(=O)(=O)N2CCN(C(=O)COC(=O)CCCOc3ccccc3)CC2)c(C)c1	.	/	/	/	.	/	/	/	/
O=[N+]([O-])c1cccc(-c2nc3ccc([N+](=O)[O-])cc3[nH]2)c1	.	.	128	.	.	.	.	.	.
CC[n+]1c(/C=C/N(C)c2ccccc2)oc2ccccc21	.	.	72.0[inhibitor]	.	.	.	.	.	.
CCOC(=O)CNC(=O)CSc1nnc(Cn2cnc3ccccc32)n1C	.	.	126.0	.	.	.	.	.	.
C#CCOCCOCCOCCNc1nc(N2CCOCC2)nc(N2CCN(C(=O)[C@H](Cc3cc4ccccc4[nH]3)n3cc([C@@H](N)Cc4ccc(O)cc4)nn3)CC2)n1	.	.	.	.	.	.	/	/	/
